Inconclusive results are not listed. The source made the active and inactive calls. Calls come from the whole dose curve. Numbered stars: 1 amine (or outer) side, 2 acyl side, 3 side chain; on linkers, the order of the positions; unused ones are H or OH. Bridge positions count the residues as written; N and C are the ends. Square brackets hold non-standard residues; d marks the D form. Peptide text beside a SMILES is read from it. I, II: the chains in the order shown. Actinocin(9to1) = Cc1c2oc3c(C)ccc(C(=O)[*:1])c3nc-2c(C(=O)[*:2])c(N)c1=O; NMeV = CN[C@H](C(=O)O)C(C)C; Sar = CNCC(=O)O
Potency is the fitted concentration of half-maximal effect.

The assay in a line: VSVG counterscreen qHTS to identify inhibitors of SARS-CoV-2 cell entry (AID 1645847). Note: nearly all actives have a fitted effect of over 65% in size. To be noted: VSV-G pseudotyped particle entry, luciferase; series mostly up to 57.2 µM. An excerpt: Assay Provider: Wei Zheng, Ph.D.
National Center for Advancing Translational Sciences, National Institute of Health, Rockville, MD.
SARS-CoV-2 spike protein, within the viral envelope, mediates viral attachment and infection of host cells. The SARS-CoV-2 spike protein specifically binds to the host receptor ACE2 (Angiotensin-converting enzyme 2). This interaction promotes endocytosis of the viral particle, additional events lead to viral-host cell membrane fusion and release of the viral contents, allowing viral replication.
While SARS-CoV-2 requires BSL-3 facilities for live virus work, pseudotyped partices (PP) that incorporate SARS-CoV-2 spike proteins without replication elements could facilitate studies on viral entry mechanisms in a BSL-2 setting. This PP cell entry assay could also enable screening of small molecule compound libraries in BSL-2 setting to identify inhibitors of SARS-CoV-2 cell entry.
SEQUENCE No. (e.g., 1, 2, 3, etc.); […] (e.g., Cells, Incubation, Reagent, etc.); VALUE and DESCRIPTION.
1. Cells. Seed 1500 HEK293-ACE2 cells (Expi293F with stable expression of human ACE2) in 2 microL/well media (DMEM, 10% FBS, 1x L-glutamine, 1x Pen/Strep, 1 ug/ml puromycin) in white 1536-well assay plates (Greiner #782073).
2. Incubation. Incubate at 37 degrees C with 5% CO2 overnight (~16 h).
3. Compound. Dispense 23 nL/well compounds in DMSO via pin transfer.
4. Incubation. Incubate for 1 h at 37C 5% CO2.
5. Reagent. Dispense 2 microL/well of vesicular stomatitis virus G glycoprotein (VSV-G) pseudotyped particles (PP). [a] PPs are produced with murine leukemia virus pseudo-typing.
6. Centrifugation. […]
7. Incubation. Incubate at for 48 h at 37C 5% CO2
8. Centrifugation. Remove supernatant with gentle centrifugation using a Blue Washer (BlueCat Bio).
9. Reagent. Dispense 4 microL/well of Bright-Glo Luciferase detection reagent (Promega #E2620).
10. Incubation. Incubate for 5 min at room temperature.
11. Detection. Read luminescence signal (ViewLux plate reader, PerkinElmer). Data was normalized with wells containing VSV-G PP as 100%, and wells containing bald PP (no fusion protein) as 0%.
Background: Counterscreens check selectivity or assay interference.
As for `O=C1CCc2ccc(OCCCCN3CCN(c4cccc(Cl)c4Cl)CC3)cc2N1`, the Potency is 13600 nM (active).

Turning to `CC[C@]1(O)C[C@@H]2CN(CCc3c([nH]c4ccccc34)[C@@](C(=O)OC)(c3cc4c(cc3OC)N(C)[C@H]3[C@@](O)(C(=O)OC)[C@H](OC(C)=O)[C@]5(CC)C=CCN6CC[C@]43[C@@H]65)C2)C1`, the Potency is 34.1 nM (active).

With `Clc1ccc(COC(Cn2ccnc2)c2ccc(Cl)cc2Cl)cc1` (centres undefined), the Potency was 12100 nM (active).

As to `Cc1nc(Nc2ncc(C(=O)Nc3c(C)cccc3Cl)s2)cc(N2CCN(CCO)CC2)n1`, the Potency was 3830 nM (active).

Take `COC(=O)Nc1nc2ccc(C(=O)c3cccs3)cc2[nH]1`: the Potency is 152 nM (active).

As to `C=C(CC)C(=O)c1ccc(OCC(=O)O)c(Cl)c1Cl`, the Potency is 1920 nM (active).

As for `CC(CN(C)C)CN1c2ccccc2CCc2ccccc21` (centres undefined), the Potency is 1920 nM (active).

As for `Cc1cn([C@H]2C[C@H](N=[N+]=[N-])[C@@H](CO)O2)c(=O)[nH]c1=O`, the Potency is 429 nM (active).

As for `Nc1ncn([C@@H]2O[C@H](CO)[C@@H](O)[C@H]2O)c(=O)n1`, the Potency was 19200 nM (active).

Take `CCC1=C[C@@H]2CN(C1)Cc1c([nH]c3ccccc13)[C@@](C(=O)OC)(c1cc3c(cc1OC)N(C)[C@H]1[C@@](O)(C(=O)OC)[C@H](OC(C)=O)[C@]4(CC)C=CCN5CC[C@]31[C@@H]54)C2`: the Potency was 1670 nM (active).

For `O=C(O)c1ccc(-n2nc(-c3ccccc3O)nc2-c2ccccc2O)cc1`, the Potency was 24100 nM (active).

On to `CCCCNc1ccc(C(=O)OCCOCCOCCOCCOCCOCCOCCOCCOCCOC)cc1`, for which the Potency is 21500 nM (active).

On to `CC(C)(C)C(=O)OCOP(=O)(COCCn1cnc2c(N)ncnc21)OCOC(=O)C(C)(C)C`, for which the Potency is 15.2 nM (active).

For the compound `CCCc1cc(=O)[nH]c(=S)[nH]1`, the Potency entry is “inactive”.

In the case of `COc1c(C)c2c(c(O)c1C/C=C(\C)CCC(=O)OCCN1CCOCC1)C(=O)OC2`, the Potency is 429 nM (active).

For the compound `CC(=O)Oc1ccccc1C(=O)Nc1ncc([N+](=O)[O-])s1`, the Potency is 1080 nM (active).

In the case of `O=C1C(=O)c2ccccc2C(O)=C1C1CCC(c2ccc(Cl)cc2)CC1` (centres undefined), the Potency was 9610 nM (active).

For the compound `OCCN1C[C@H](O)[C@@H](O)[C@H](O)[C@H]1CO`, the Potency is 4290 nM (active).

For `COC(c1ccccc1)(c1ccccc1)[C@H](Oc1nc(C)cc(C)n1)C(=O)O`, the Potency entry is “inactive”.

As to `CN(C)C(=O)C(CCN1CCC(O)(c2ccc(Cl)cc2)CC1)(c1ccccc1)c1ccccc1`, the Potency was 24100 nM (active).

Consider `CNCCC(Oc1ccc(C(F)(F)F)cc1)c1ccccc1` (centres undefined), for which the Potency is 121 nM (active).

For the compound `COc1c(C)c2c(c(O)c1C/C=C(\C)CCC(=O)O)C(=O)OC2`, the Potency is 482 nM (active).

With `COc1cccc2c1C(=O)c1c(O)c3c(c(O)c1C2=O)C[C@@](O)(C(=O)CO)C[C@@H]3O[C@H]1C[C@H](N)[C@H](O)[C@H](C)O1`, the Potency was 152 nM (active).

With `CC(=O)[C@]1(O)Cc2c(O)c3c(c(O)c2[C@@H](O[C@H]2C[C@H](N)[C@H](O)[C@H](C)O2)C1)C(=O)c1ccccc1C3=O`, the Potency is 85.7 nM (active).

For `Nc1ccn([C@@H]2O[C@H](CO)[C@@H](O)C2(F)F)c(=O)n1`, the Potency is 304 nM (active).

On to `CC[C@]1(O)C[C@H]2CN(CCc3c([nH]c4ccccc34)[C@@](C(=O)OC)(c3cc4c(cc3OC)N(C=O)[C@H]3[C@@](O)(C(=O)OC)[C@H](OC(C)=O)[C@]5(CC)C=CCN6CC[C@]43[C@@H]65)C2)C1`, for which the Potency is 17.1 nM (active).

As to `CC/C(=C(\c1ccccc1)c1ccc(OCCN(C)C)cc1)c1ccccc1`, the Potency is 49400 nM (active).

For the compound `N[C@@H](Cc1ccc(N(CCCl)CCCl)cc1)C(=O)O`, the Potency is 152 nM (active).

Turning to `COC(=O)Nc1nc2ccc(C(=O)c3ccccc3)cc2[nH]1`, the Potency is 1520 nM (active).

In the case of `Cc1c2oc3c(C)ccc(C(=O)N[C@@H]4C(=O)N[C@H](C(C)C)C(=O)N5CCC[C@H]5C(=O)N(C)CC(=O)N(C)[C@@H](C(C)C)C(=O)O[C@@H]4C)c3nc-2c(C(=O)N[C@@H]2C(=O)N[C@H](C(C)C)C(=O)N3CCC[C@H]3C(=O)N(C)CC(=O)N(C)[C@@H](C(C)C)C(=O)O[C@@H]2C)c(N)c1=O` (I: T[dV]P[Sar][NMeV] / II: T[dV]P[Sar][NMeV]; ester I:1-I:C, II:1-II:C; linker I:N-II:N via Actinocin(9to1)), the Potency is 42.9 nM (active).

Take `CCc1c2c(nc3ccc(OC(=O)N4CCC(N5CCCCC5)CC4)cc13)-c1cc3c(c(=O)n1C2)COC(=O)[C@]3(O)CC`: the Potency is 171 nM (active).

With `CN(C)CCCN1c2ccccc2Sc2ccc(Cl)cc21`, the Potency was 17100 nM (active).

`COC(=O)C1=C(C)NC(C)=C(C(=O)OCC(C)C)C1c1ccccc1[N+](=O)[O-]` (centres undefined): the Potency is 5410 nM (active).

With `CN1CCC(=C2c3ccccc3C=Cc3ccccc32)CC1`, the Potency is 192 nM (active).

The record behind these values is PubChem BioAssay (NCATS).
